In PubChem BioAssay AID504697 (The Scripps Research Institute Molecular Screening Center, 2011):
Calls of active or inactive are those of the source.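 The calls were made as follows: active = EC50 at or below 10 µM; inactive = EC50 above 10 µM.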

assay: compound autofluorescence in calcium buffer – biochemical, fluorescence, no RTF in test wells, artefact control for cardiac thin filament activator project, dose response (AID 504697); conditions: compound-only fluorescence in RTF assay buffer with Ca2+ (no RTF in test wells), artifact counterscreen;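 also: emission near 535 nm under roughly 485 nm excitation as for IANBD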

SMILES | EC50
O=C(Nc1nc(-c2nc3ccccc3s2)cs1)C1COc2ccccc2O1 (configuration not stated) | > 71.5 µM (inactive)
Fc1ccc(-c2[nH]ncc2CN(CC2CCC2)CC2CCCO2)c(F)c1 (configuration not stated) | > 71.5 µM (inactive)
CN(C)NC(=O)c1ccc([N+](=O)[O-])s1 | > 71.4 µM (inactive)
CCOc1cc(N2CCOCC2)c(OCC)cc1NC(=O)CCS(=O)(=O)c1ccc(Cl)cc1 | > 71.5 µM (inactive)
COc1ccc(/C=C/C(=O)NC(=S)Nc2ccc(C(=O)O)cc2)cc1 | > 71.5 µM (inactive)
COc1ccc(C(=O)Nc2cc(C(C)=O)c(/C=C/N(C)C)oc2=O)cc1 | 29.5 µM (inactive)
O=C(COc1ccccc1F)NC1CC1 | > 71.5 µM (inactive)
O=C(/C=C/c1nc2ccccc2s1)N1CCCCCC1 | > 71.5 µM (inactive)
Cc1cc(NC(=O)COC(=O)C(Cc2ccccc2)NC(=O)c2ccco2)no1 (configuration not stated) | > 71.5 µM (inactive)
Cc1ccc(N2C(=O)C3C(C(=O)c4ccccc4)=NN(c4ccccc4)C3C2=O)cc1 (configuration not stated) | 33.8 µM (inactive)
CCOc1cc(/C=C2\N=C(SC(C)C(N)=O)N(c3ccc(OC(F)F)cc3)C2=O)ccc1O (configuration not stated) | 23.3 µM (inactive)
Cc1cccn2c(=O)c(/C=C3\SC(=S)N(CC(C)C)C3=O)c(NCCCOC(C)C)nc12 | 0.988 µM (active)
Cn1nc(NC(=O)C2CCC2C(=O)O)c2c(F)cccc21 (configuration not stated) | > 71.5 µM (inactive)
CCN(CC)c1ccc(/C=C2\C(=O)c3ccc(C(=O)O)cc3C2=O)cc1 | 1.04 µM (active)
O=C(O)c1ccccc1CSc1nnnn1-c1ccccc1 | > 71.5 µM (inactive)
Cc1nnc(N/N=C/c2ccc(O)c([N+](=O)[O-])c2)[nH]c1=O | > 71.5 µM (inactive)
CCN1C(=O)/C(=C/N2CCc3ccccc32)SC1=S | 10.1 µM (inactive)
c1ccc(Cn2c(-c3ccccc3)nc3nc4ccccc4nc32)cc1 | > 71.5 µM (inactive)
Cn1cnnc1Sc1nc2ccccc2nc1NS(=O)(=O)c1ccccc1 | > 71.5 µM (inactive)

SMILES | EC50
Cn1ncc2c(O/N=C(\N)c3ccc(C(F)(F)F)cc3)ncnc21 | > 71.5 µM (inactive)
C=CCN1C(=O)c2ccccc2NC1c1cc(Br)cs1 (configuration not stated) | > 71.5 µM (inactive)
O=C(COC(=O)c1ccc(O)cc1)Nc1ccc2c(c1)OCCO2 | > 71.5 µM (inactive)
COc1c(O)cccc1-c1nnn(CCC(=O)OCC(=O)c2ccccc2)n1 | > 71.5 µM (inactive)
CSc1ccc(C2C(C(=O)c3ccco3)=C(O)C(=O)N2c2nnc(SC)s2)cc1 (configuration not stated) | 0.726 µM (active)
CCOC(=O)/C(=C/C1=CC(=C/N(C)C)/C(=O)O1)C(C)=O | 15.3 µM (inactive)
S=C(Nc1cc(Cl)ccc1Oc1ccccc1)N1CCN(c2ccccn2)CC1 | > 71.4 µM (inactive)
CCC(/C=C1\Oc2ccc(OC)cc2N1C)=C\c1sc2ccccc2[n+]1CCCS(=O)(=O)[O-] | 2.92 µM (active)
CCN(CC)CCN1C(=O)c2cccc3cc(N)cc(c23)C1=O | 49.2 µM (inactive)
CCC[C@@H](CN1CCC[C@H]1CN1C(N)=NC[C@@H]1Cc1ccccc1)N1C[C@@H](Cc2ccccc2)N(CCCC2CCCC2)C1=N | > 71.4 µM (inactive)
COc1ccccc1NS(=O)(=O)c1cc(NC(=O)c2cc3ccccc3oc2=O)ccc1C | > 71.5 µM (inactive)
Cn1nccc1NC(=O)Nc1cccc(Cl)c1Cl | > 71.4 µM (inactive)
Cc1ccc(C(=O)Nc2ccc3c(c2)ncn3C)cc1 | > 71.4 µM (inactive)
Cc1cc(S(=O)(=O)N2CCCC(C(=O)Nc3ccc(C(=O)O)cc3)C2)ccc1Cl (configuration not stated) | > 71.5 µM (inactive)
O=C(Nc1ccc(Cl)c(Cl)c1)Nc1ccc([N+](=O)[O-])cn1 | > 71.5 µM (inactive)
COc1ccc(/C=N/NC(=O)c2cccnc2)cc1CN1CCOCC1 | > 71.5 µM (inactive)
COc1ccccc1-c1nnc(SCc2nc3ccccc3s2)n1C | > 71.5 µM (inactive)
CC1=CC(=C(C#N)C#N)C=C(C)N1Cc1ccc(Cl)cc1 | > 71.5 µM (inactive)
